# PubChem BioAssay (Tox21)
# Results filed as inconclusive are left out. Active and inactive are the calls of the source. The call rests on the fitted dose curve; in most records, active means well fitted activation curve with a large enough effect in the repeat runs; inconclusive means weak or mixed curves; inactive means no such curve, though single readings can be large or run the other way.
# Assay: qHTS assay for small molecules that induce genotoxicity in human embryonic kidney cells expressing luciferase-tagged ATAD5 (AID 651632); further: nearly all actives have a fitted effect of over 15% in size
# Conditions: HEK293T ATAD5-luciferase induction, 16 h; series mostly up to 83.3 µM; activation: at the top concentration
# Method in brief: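 DMSO vehicle served as the control. HEK293T reporter cells, 16 hr at 37C, then 30 min Amplite at room temperature; ATAD5 induction is measured as luciferase activity.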
# On the % scale 0 is the no-effect control and ±100 the full control effect; potency means the concentration at half of the fitted maximal effect.
Compound,activation,Potency
CC(C)(C)c1cccc(O)c1,2.62% (inactive),
CCOc1ccccc1N,0.938% (inactive),
CCCCCCC,1.77% [at 95.3 µM] (inactive),
CCN1CC(CCN2CCOCC2)C(c2ccccc2)(c2ccccc2)C1=O (stereo unspecified),1.65% (inactive),
COC(=O)C(C)O (stereo unspecified),0.722% [at 95.3 µM] (inactive),
O=C1CCCc2ccccc21,-0.19% [at 95.3 µM] (inactive),
NC(=O)Cc1cccc(C(=O)c2ccccc2)c1N,-1.4% (inactive),
C=CC1CO1 (stereo unspecified),-0.761% [at 95.3 µM] (inactive),
CCN[C@H]1CN(CCCOC)S(=O)(=O)c2sc(S(N)(=O)=O)cc21,-0.774% [at 39.1 µM] (inactive),
CCCNC(C)C(=O)Nc1c(C)csc1C(=O)OC (stereo unspecified),2.55% [at 39.1 µM] (inactive),
CC(=O)N[C@@H](CC(C)C)C(=O)O,3.32% (inactive),
O=C(O[C@@H](C(=O)O)[C@@H](OC(=O)c1ccccc1)C(=O)O)c1ccccc1,0.356% [at 95.3 µM] (inactive),
C=CC(C)(O)CC/C=C(\C)CCC=C(C)C (stereo unspecified),,inactive
CC(C)C(=O)OCC(C)(C)C(O)C(C)C (stereo unspecified),0.214% [at 95.3 µM] (inactive),
Cc1ccccc1C(=O)Nc1ccc(C(=O)N2CCCC(O)c3cc(Cl)ccc32)c(C)c1 (stereo unspecified),-5.44% (inactive),
CC(C)C(=O)OC/C=C/c1ccccc1,-1.02% (inactive),
CCOC(=O)[C@H](CCc1ccccc1)N[C@@H](C)C(=O)N1Cc2cc(OC)c(OC)cc2C[C@H]1C(=O)O,2.58% (inactive),
CCOC(=O)C(Br)c1ccccc1 (stereo unspecified),2.08% (inactive),

Compound,activation,Potency
C=C(C)C(=O)OCCOP(=O)(O)O,2.16% [at 95.3 µM] (inactive),
NC/C=C/C(=O)O,-2.86% (inactive),
CC(C)c1ccccc1,-0.795% [at 95.3 µM] (inactive),
CCCCCCCCCC/C=C/C#N,0.483% (inactive),
COc1ccccc1N1CCN(CCCNc2cc(=O)n(C)c(=O)n2C)CC1,,inactive
O=C1N(c2ccccc2)c2ccccc2C1(Cc1ccncc1)Cc1ccncc1,-0.706% (inactive),
OCc1c2ccccc2cc2ccccc12,0.872% [at 95.3 µM] (inactive),
CC(C)(CO)[C@@H](O)C(=O)NCCC(=O)O,-0.296% [at 95.3 µM] (inactive),
NCCC(O)(P(=O)(O)O)P(=O)(O)O,4.15% (inactive),
CN(C)Cc1ccccc1,,inactive
CC/C=C\CCOC(=O)CCCCC,1.31% (inactive),
COC(=O)c1ccc(OC)cc1,1.63% (inactive),
Cc1cc(S(=O)(=O)O)c(N)cc1Cl,2.02% [at 95.3 µM] (inactive),
O=C(O)c1ccccc1Nc1cc(Cl)ccc1C(=O)O,3.58% (inactive),
CCCCNC(=S)NCCCC,-1.43% (inactive),
O=C(O)c1cccc(Cl)c1Cl,-1.72% (inactive),
C=CCc1cc(OC)c(O)c(C(=O)NCCO)c1,1.99% (inactive),
CC(C)(C)c1ccc(OC(=O)c2ccccc2O)cc1,,21.7 µM (active)
